Screening results (PubChem BioAssay)
Shown is part of a subset that was picked to be rich in hits.
IMPase inh: IMPase inhibition in cells. AID 901. 120,000 tested, under 10 active. CHO-M1 cells, IP1 accumulation, HTRF TR-FRET ratio. inhibition (IP1 accumulation), % at 46.1 µM; active means well fitted curve in the direction sought with a large enough effect in the signal ratio, not every such curve was filed as active; inconclusive means small, poorly fitted or top-dose-only effect, or a change in a side signal; inactive means no such curve, though single readings can be large or run the other way; the % refers to the signal ratio;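 further: cells stimulated with carbachol in lithium chloride buffer; plate controls were DMSO basal wells for no effect and reference inhibitor wells for full effect; higher means more IMPase inhibition seen as more IP1 and lower FRET ratio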
Target sequence (P97697 whole entry, looked up): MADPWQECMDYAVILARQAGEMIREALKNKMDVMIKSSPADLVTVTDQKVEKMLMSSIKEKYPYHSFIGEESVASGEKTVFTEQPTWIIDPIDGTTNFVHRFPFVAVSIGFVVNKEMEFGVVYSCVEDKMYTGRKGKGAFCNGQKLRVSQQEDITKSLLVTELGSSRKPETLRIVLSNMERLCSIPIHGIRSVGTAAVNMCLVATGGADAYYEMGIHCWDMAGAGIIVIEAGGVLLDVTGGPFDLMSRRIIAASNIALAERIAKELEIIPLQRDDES
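Measured: the HTRF emission ratio (665/620 nm) plus the 620 nm donor channel, each fitted to the Hill equation to give AC50. Cells were CHO-M1 given compounds up to 46 uM and a 30 min carbachol stimulation at 37C.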
LMNA splice mod: modulators of lamin A splicing; HeLa LMNA splicing GFP/RFP minigene ratio, 48 h; Potency, µM (doses to about 46.1 µM), inactives show top-dose ratio change, negative = inhibition, most hits filed as inhibitors; 200,000 tested, 0.01% active; AID 1487; active means well fitted inhibition curve with a large enough effect in the signal ratio, with a control signal flat, not every such curve was filed as active; inconclusive means small, poorly fitted or top-dose-only effect, or effect the other way, or a change in a side signal; the % refers to the signal ratio; further: potency means the concentration at half of the fitted maximal effect
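S3 HeLa cells stably expressing lamin A-EGFP splicing minigene plus DsRed2, 600 cells/well, 48 h compound exposure at 37C. Laser-scanning cytometry; analysed as GFP (500-530 nm)/RFP (575-640 nm) total intensity ratio; 0.5% DMSO vehicle.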
PNC inhibitor: inhibitors of perinucleolar compartment assembly | PC3M PTB-GFP, PNC prevalence imaging, 16 h; active compounds read low | activity change (PNC), negative = inhibition, % at 10 µM | 140,000 tested, 3.1% active | AID 2417;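 active means readout at or below -70, meaning at least 70% loss of cells showing the perinucleolar compartment, a nuclear body marking cancer cells; inconclusive means readout between -30 and a set limit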;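 further: plate controls were DMSO wells for no effect and camptothecin positive control wells for full effect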
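Compounds are pinned in duplicate onto adhered PC3M cells stably expressing GFP-tagged PTB and incubated 16 h at 37 C. Cells are then fixed, nuclei stained with Hoechst, and PNC-positive cells counted.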
Starred values were filed as active, the others as inactive; [ ] = remark or other dose. Unless noted, on the % scale 0 is the no-effect control and ±100 the full control effect.

Results for COc1ccc(N2CCN(C(=O)CN3C(=O)CSc4c3c(C)nn4-c3ccccc3)CC2)cc1 ?
LMNA splice mod: -2.3%[46 µM]

How did OC(C#CCN1CCCCC1)c1ccccc1 (stereo not given) do in these assays?
IMPase inh: 9.9; LMNA splice mod: 1.5%; PNC inhibitor: 10.4

Results for CCOC(=O)N1CCC(NC(=O)Cn2nc(Cc3ccncc3)c3ccccc3c2=O)CC1 ?
IMPase inh: -5.6; LMNA splice mod: 4.3%; PNC inhibitor: -105.7*

How did O=S(=O)(NNc1ccc(Cl)nn1)c1ccc(F)cc1 do in these assays?
LMNA splice mod: -12.8%; PNC inhibitor: -87.9*

Results for CC(NC(=O)COc1ccc(N(C)S(=O)(=O)c2ccccc2)cc1)c1ccccc1 (stereo not given) ?
LMNA splice mod: 0.3%[46 µM]

What do the screens show for `COc1ccc(C2C(C(=O)Nc3cccnc3)=C(C)Nc3nc(-c4cccs4)nn32)cc1OC` (stereo not given)?
IMPase inh: -4.6; LMNA splice mod: -11.2%; PNC inhibitor: -108.4*

How did CN(Cc1ccccc1)c1ncnc2c1nc1n2CCCC1 do in these assays?
LMNA splice mod: -13.2%[46 µM]

What do the screens show for `CCc1nnc(NC(=O)C(=O)NCCOC(=O)c2ccccc2Cl)s1`?
IMPase inh: 1.9; LMNA splice mod: 5.4%; PNC inhibitor: -109.4*

What do the screens show for `COc1ccc(S(=O)(=O)N(CCc2ccccc2)CC(=O)Nc2cc(C)cc(C)c2)cc1OC`?
IMPase inh: 0.8

What do the screens show for `CCCCn1c(=O)c2c(c3ccccc31)OCC(=O)N2`?
IMPase inh: 6.9; LMNA splice mod: 6.2%; PNC inhibitor: 18.8

What do the screens show for `CCOC(=O)c1scc(-c2ccc(C)cc2)c1S(=O)(=O)Nc1cc(Cl)ccc1OC`?
LMNA splice mod: 9.1%[46 µM]

Results for CC(=O)c1cccc(NC(=O)COC(=O)C2=COCCO2)c1 ?
LMNA splice mod: -1.7%[46 µM]

Results for O=C(O)[C@H]1CCCNC1 ?
IMPase inh: -2.8

How did COc1ccc(CCC(C)Nc2ccccc2F)cc1 (stereo not given) do in these assays?
LMNA splice mod: 1.4%; PNC inhibitor: -3.7

How did Cc1ccc(CNC(=O)CCCN2C(=O)CCn3nc(-c4cn(C)c5ccccc45)cc32)cc1 do in these assays?
LMNA splice mod: -10.2%[46 µM]

Results for CCOC(=O)c1c(N)nn(C(=O)CC)c1-c1ccccc1 ?
IMPase inh: 4.0; LMNA splice mod: -8.6%; PNC inhibitor: -100.0*

What do the screens show for `CCOc1nc(NCCO)nc(NCCC2=CCCCC2)n1`?
IMPase inh: -8.0; LMNA splice mod: -14.4%; PNC inhibitor: -100.0*

How did COC(=O)[C@H](Cc1ccccc1)NC(=O)NCCC1=CCCCC1 do in these assays?
IMPase inh: -1.0; LMNA splice mod: 18.5%; PNC inhibitor: -9.8

What do the screens show for `CC(Oc1ccccc1Cl)c1nnc(N)s1` (stereo not given)?
IMPase inh: 2.8; LMNA splice mod: 12.6%; PNC inhibitor: -116.6*

What do the screens show for `Cc1ccc(NS(=O)(=O)c2ccc(OCC(=O)N3CCOCC3)cc2)cc1`?
IMPase inh: -2.3; LMNA splice mod: -13.8%; PNC inhibitor: -21.6

How did COc1ccc([N+](=O)[O-])cc1NC(=O)C(C)OC(=O)c1cccnc1 (stereo not given) do in these assays?
LMNA splice mod: 2.3%[9.22 µM]

Results for CCOc1ccc(CC(=O)NCCc2csc(-c3ccc(Cl)cc3)n2)cc1 ?
LMNA splice mod: 10.4%[46 µM]

What do the screens show for `CN(C)c1nc(N(C)C)nc(N2CC(=O)N(c3ccccc3)C2=N)n1`?
LMNA splice mod: 15.6%[46 µM]

What do the screens show for `Cc1ccc(CN2CCC(CNC(=O)c3cnn(-c4ccccc4)c3C3CCN(C(=O)OC(C)(C)C)CC3)CC2)cc1`?
LMNA splice mod: -3.6%[46 µM]

How did O=C(c1ccco1)N1CCN(C(=O)c2ccccc2Oc2ccccc2)CC1 do in these assays?
LMNA splice mod: -8.4%; PNC inhibitor: -111.6*

What do the screens show for `COc1ccc(-n2c(SCC(=O)Nc3nccs3)nnc2-c2ccoc2C)cc1`?
IMPase inh: 2.1; LMNA splice mod: 7.0%; PNC inhibitor: -6.8

How did CN(C(=O)COC(=O)c1cc(NS(=O)(=O)c2cc([N+](=O)[O-])ccc2Cl)ccc1O)C1CCCCC1 do in these assays?
LMNA splice mod: inconclusive; PNC inhibitor: -95.5*

Results for Cc1cc2oc(C(=O)Nc3cccc(-c4nc5ccccc5o4)c3)c(C)c2cc1C ?
LMNA splice mod: 1.7%[46 µM]

Results for COc1ccc(C(Nc2ccc(S(=O)(=O)NCC3CCCO3)cc2)C(=O)NC(C)(C)C)cc1OC (stereo not given) ?
LMNA splice mod: 16.8%[46 µM]

What do the screens show for `CCCCn1cc(S(=O)(=O)c2ccc(C)c(C)c2)c(=O)c2cc(F)c(N3CCN(C)CC3)cc21`?
LMNA splice mod: 6.2%[46 µM]

How did c1ccc(-c2c(-c3ccccc3)n(Cc3ccco3)c3ncnc(NCCCn4ccnc4)c23)cc1 do in these assays?
IMPase inh: 9.6; LMNA splice mod: 0.5%; PNC inhibitor: -16.0

How did COc1ccc(N2CC(NC(=O)COc3cccc(C)c3)CC2=O)cc1OC (stereo not given) do in these assays?
LMNA splice mod: 1.1%[46 µM]

What do the screens show for `COc1ccc(N(CC(=O)N2CCCCC2)S(=O)(=O)c2ccccc2)c(OC)c1`?
IMPase inh: 10.5[1.84 µM]; LMNA splice mod: -7.3%; PNC inhibitor: -27.8

Results for O=C(Nc1ncc(Cc2ccc(SC(F)F)cc2)s1)c1ccc(OC(F)F)cc1 ?
LMNA splice mod: inconclusive; PNC inhibitor: -85.6*

Results for Nc1nonc1-c1noc(-c2ccccc2)n1 ?
IMPase inh: -4.2; LMNA splice mod: -3.6%; PNC inhibitor: -100.0*

What do the screens show for `Cc1cc(C(=O)NN)c2cc(Br)ccc2n1`?
IMPase inh: 6.1; LMNA splice mod: -3.4%; PNC inhibitor: -7.2

What do the screens show for `CCSc1nc(O)cc(=O)n1CC`?
LMNA splice mod: 3.6%[46 µM]

How did COCC(C)NC(=O)CCS(=O)(=O)c1nc(-c2ccc(OC)cc2)cc(C(F)(F)F)n1 (stereo not given) do in these assays?
IMPase inh: 5.5; LMNA splice mod: inconclusive; PNC inhibitor: -88.5*

Results for CCOC(=O)c1c(NC(=O)CSc2nc3c(c(=O)n(C)c(=O)n3C)n2C(C)C)sc(C)c1C ?
IMPase inh: 0.0; LMNA splice mod: 17.7%; PNC inhibitor: inconclusive

Results for O=C1NC(c2ccccc2)(C(F)(F)F)C(=O)N1Cc1cccnc1 (stereo not given) ?
IMPase inh: 2.6; LMNA splice mod: 5.6%; PNC inhibitor: -84.6*

How did NCCc1nnc(SCc2ccccc2F)o1 do in these assays?
IMPase inh: -5.5; LMNA splice mod: -2.8%; PNC inhibitor: 61.8

How did Cc1nn(CCc2nn[nH]n2)c2nc(C(F)(F)F)cc(C(F)(F)F)c12 do in these assays?
IMPase inh: 3.5; LMNA splice mod: 9.3%; PNC inhibitor: -84.4*

Results for CCN(CC)S(=O)(=O)c1cccc(NC(=O)COC(=O)CCC(=O)c2ccc(F)cc2)c1 ?
LMNA splice mod: -5.4%; PNC inhibitor: -82.1*

Results for O=S(=O)(Nc1ccc(Cl)nn1)c1ccccc1 ?
LMNA splice mod: 13.2%[46 µM]

What do the screens show for `Cc1nn2c(-c3ccncc3)nnc2c2ccccc12`?
IMPase inh: 4.5; LMNA splice mod: -14.3%; PNC inhibitor: -5.2

What do the screens show for `COc1ccc(CCNC(=O)C(=O)NCC(c2ccc3c(c2)OCO3)N2CCOCC2)cc1` (stereo not given)?
LMNA splice mod: 6.5%[46 µM]
